According to PubChem BioAssay:
Activity calls are given as the source filed them.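 How the source made its calls, unless noted: active means inhibition of the reporter signal at or above 50%; inactive means inhibition below 50%.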

How the values were obtained:
[1] = inhibitors of TNFa-induced NFkB p65 translocation, primary screen, imaging, HUVEC, MLSMR starter and 10KST1 sets (AID 438;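 active means inhibition above 20% together with a positive visual image hit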;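 further: compound added about 3h40 before a 20 min TNFalpha stimulation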;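 on inhibition: signal is the nuclear over cytoplasmic p65 intensity ratio per well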); conditions: HUVEC TNFa-induced p65 nuclear translocation; cell count: measured here: nuclei count (cytotoxicity indicator), at 2.08 µM; inhibition: at 2 µM, stronger effect = higher value, 0% TNFa-plus-vehicle, 100% no-TNFa wells
[2] = reduction of polyQ htt aggregates in cells – imaging, exon1htt(103Q)mCFP cells, high-content imaging, primary screen (AID 483;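 active means visual image review flags a hit and inhibition of aggregation exceeds 20%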;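 further: compound exposure lasted 3 days before fixation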;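 on nuclei count: percent of the per-plate median nuclei count of sample wells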); conditions: exon1htt(103Q)mCFP cell line, aggregate imaging, at 2 µM; inhibition of aggregation: stronger effect = higher value; nuclei count: measured here: cell count, toxicity
[3] = endothelial E-selectin expression blockers – imaging, HUVEC, immunofluorescence, MLSMR starter and 10KST1 sets, primary screen (AID 487;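 active means visually confirmed hit in the image check and inhibition above 20%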;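 on inhibition: signal is fraction of cell area covered by stained E-selectin grains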;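 on nuclei count: 100% = median nuclei count of all wells on the same plate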); conditions: HUVEC TNFalpha-induced E-selectin immunofluorescence imaging, at 2 µM; inhibition: stronger effect = higher value; nuclei count: measured here: cell number, toxicity
[4] = target: Voltage-gated potassium channel subunit beta-2 (Rattus norvegicus) (UniProt P62483); test: inhibitors of rat Kvbeta2 reductase activity – biochemical, NADPH fluorescence, primary screen (AID 622;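 active means fluorescence slope higher than the sample average by over 3 SD, cut at about -0.22 in these data, passing the limit was not always enough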;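 further: slope of raw intensity against log time taken from 70 to 1610 s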); conditions: recombinant KvBeta, 4-cyanobenzaldehyde reduction, at 10 µM, stronger effect = higher value
Chain of Voltage-gated potassium channel subunit beta-2 (Rattus norvegicus) (P62483 whole entry, looked up): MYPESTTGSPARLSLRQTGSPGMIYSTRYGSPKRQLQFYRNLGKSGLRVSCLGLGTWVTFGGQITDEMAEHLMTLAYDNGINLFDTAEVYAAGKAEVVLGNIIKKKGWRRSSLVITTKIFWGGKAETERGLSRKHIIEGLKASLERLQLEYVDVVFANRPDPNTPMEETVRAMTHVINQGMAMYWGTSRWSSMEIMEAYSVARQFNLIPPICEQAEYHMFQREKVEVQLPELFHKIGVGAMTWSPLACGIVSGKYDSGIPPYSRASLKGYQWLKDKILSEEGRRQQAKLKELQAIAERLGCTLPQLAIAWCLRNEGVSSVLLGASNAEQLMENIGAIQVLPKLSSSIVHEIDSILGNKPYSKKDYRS

[5] = target: Voltage-gated potassium channel subunit beta-2 (Rattus norvegicus) (UniProt P62483); test: enhancers of rat Kvbeta2 NADPH turnover – biochemical, NADPH fluorescence, primary screen (AID 623;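 active means NADPH fluorescence slope more negative than the mean of all samples by about 3 SD, 99.7% confidence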;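 further: fluorescence intensity change per second fitted from 20 to 320 s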); conditions: Recombinant KvBeta, NADPH fluorescence decrease slope, 10 min; at 10 µM; stronger effect = lower value
[6] = target: Alpha-2C adrenergic receptor (Homo sapiens) (UniProt P18825); test: compounds altering alpha2C-coupled GIRK flux – cell-based, HEK293 alpha2C/GIRK1/2, thallium flux, primary screen (AID 624;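 active means fluorescence slope after compound addition differing from the mean of all screened samples at 99.7% confidence, in either direction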;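 further: slope of fluorescence ratio to pre-addition baseline per second over 15 to 24 s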); conditions: thallium flux BTC fluorescence, at 10 µM, actives lie on both sides
Chain of Alpha-2C adrenergic receptor (Homo sapiens) (P18825 whole entry, looked up): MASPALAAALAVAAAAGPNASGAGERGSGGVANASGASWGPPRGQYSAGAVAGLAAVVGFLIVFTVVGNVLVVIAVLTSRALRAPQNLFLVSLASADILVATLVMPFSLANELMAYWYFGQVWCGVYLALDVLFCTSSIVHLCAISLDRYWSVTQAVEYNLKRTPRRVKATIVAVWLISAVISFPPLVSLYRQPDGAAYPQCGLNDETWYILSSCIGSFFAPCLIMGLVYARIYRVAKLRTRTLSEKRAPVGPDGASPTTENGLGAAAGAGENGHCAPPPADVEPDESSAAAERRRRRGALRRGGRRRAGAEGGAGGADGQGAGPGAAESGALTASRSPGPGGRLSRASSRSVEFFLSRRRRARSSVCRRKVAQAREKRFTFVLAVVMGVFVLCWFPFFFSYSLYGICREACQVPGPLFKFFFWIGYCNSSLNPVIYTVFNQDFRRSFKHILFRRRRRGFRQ

[7] = blockers of RIG-like receptor reporter activation – cell-based, Sendai virus stimulus, luciferase, 10K MLSCN set, TLR/RLR signaling modifier project, primary screen (AID 602276;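 active means inhibition at or above 50% at 10 µM; inactive means inhibition below 50%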;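 further: firefly luciferase from ISG56 promoter only with Renilla not read in this screen; 0% = Sendai virus plus DMSO and 100% = medium plus DMSO without virus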); conditions: HEK293 RL24 IRF3 luciferase reporter, at 10 µM, stronger effect = higher value
[8] = TLR3 IRF3 reporter activation blockers – cell-based, poly I:C stimulus, luciferase, 10K MLSCN set, primary screen (AID 602277); conditions: HEK293-TLR3 RL24 IRF3 luciferase reporter, at 10 µM, stronger effect = higher value

Row | SMILES | cell count [1] | inhibition [1] | inhibition of aggregation [2] | nuclei count [2] | inhibition [3] | nuclei count [3] | fluorescence slope [4] | NADPH fluorescence slope [5] | slope [6] | inhibition [7] | inhibition [8]
1 | COc1ccc(C2C(C(C)=O)=C(O)C(=O)N2C)c(OC)c1 (stereo not drawn) | 464 | 3.8% (inactive) | -2.5% (inactive) | 116% | -48.3% (inactive) | 136% | -0.461 (inactive) | -1.6e-05 (inactive) | 0.00277 (inactive) | 5.02% (inactive) | 32% (inactive)
2 | COc1ccc(CCNC(=O)CN(c2ccccc2OC)S(C)(=O)=O)cc1 | 723 | -3.4% (inactive) | 33.6% (inactive) | 87.7% | -41.9% (inactive) | 98.4% | -0.427 (inactive) | -0.000127 (inactive) | 0.00571 (inactive) | 15.7% (inactive) | 27.5% (inactive)
3 | COCCN(C(=O)CNC(=O)c1ccco1)C(C(=O)NC1CCCCC1)c1cccc(OC)c1 (stereo not drawn) | 650 | -9.5% (inactive) | 15.9% (inactive) | 104% | 37% (inactive) | 101% | -0.444 (inactive) | -2e-05 (inactive) | 0.00264 (inactive) | 5.23% (inactive) | 36.9% (inactive)
4 | CC(C)C(c1nnnn1C1CCCC1)N1CCN(C(=O)c2ccco2)CC1 (stereo not drawn) | 426 | 9.7% (inactive) | -33.8% (inactive) | 67.7% | -101% (inactive) | 115% | -0.566 (inactive) | -1.1e-05 (inactive) | 0.00617 (inactive) | -4.43% (inactive) | 4.27% (inactive)
5 | CCc1ccccc1NC(=O)C(CC)Sc1nc2cc3c(cc2c(=O)n1Cc1ccco1)OCO3 (stereo not drawn) | 486 | 9.8% (inactive) | -21.1% (inactive) | 115% | -3.3% (inactive) | 105% | -0.494 (inactive) | -1.8e-05 (inactive) | 0.00667 (inactive) | 16.3% (inactive) | 22.3% (inactive)
6 | COC(=O)Cn1c(=NC(=O)CSCC(=O)Nc2cc(C)on2)sc2ccccc21 | 610 | -6.9% (inactive) | 2.6% (inactive) | 112% | 1.2% (inactive) | 111% | -0.417 (inactive) | -6.3e-05 (inactive) | 0.00506 (inactive) | 11.1% (inactive) | 28.1% (inactive)
7 | Cc1ccc2c(c1)NC(=O)C(CC(=O)NCCCN1CCN(c3cc(Cl)ccc3C)CC1)O2 (stereo not drawn) | 640 | 4.1% (inactive) | -19% (inactive) | 82.6% | 8.8% (inactive) | 123% | -0.55 (inactive) | 3.4e-05 (inactive) | 0.00483 (inactive) | -15.5% (inactive) | -8.91% (inactive)
8 | O=C(NCc1ccco1)C1CCN(c2ccc(N3CCOCC3)nn2)CC1 | 633 | 1.6% (inactive) | 4.1% (inactive) | 92.4% | -70.8% (inactive) | 110% | -0.387 (inactive) | 8e-06 (inactive) | 0.00458 (inactive) | -14.1% (inactive) | -20.9% (inactive)
9 | O=C(Nc1c(C(=O)NCc2ccco2)cnn1-c1ccccc1)c1ccc(F)cc1 | 400 | 6.3% (inactive) | 12.1% (inactive) | 81.6% | -23.9% (inactive) | 89.1% | -0.294 (inactive) | -2.8e-06 (inactive) | 0.00584 (inactive) | -1.86% (inactive) | 15.1% (inactive)
10 | Cc1ccc(S(=O)(=O)C2(C(=O)NC3CCCC3)CC2)cc1 | 463 | -4.2% (inactive) | -10.8% (inactive) | 110% | -58.4% (inactive) | 115% | -0.602 (inactive) | 1.6e-05 (inactive) | 0.00643 (inactive) | 13.7% (inactive) | 36.5% (inactive)
11 | COCCn1c(CN2CCN(c3ccccc3F)CC2)nc2c1c(=O)n(C)c(=O)n2C | 609 | -5.2% (inactive) | 0.1% (inactive) | 92.3% | 2.6% (inactive) | 90.2% | -0.61 (inactive) | -2.3e-05 (inactive) | 0.00711 (inactive) | -11.5% (inactive) | -9.11% (inactive)
12 | CCC(=O)N1CCN(CCN=CC2=C(O)CC(C)(C)CC2=O)CC1 | 476 | 4% (inactive) | 1.1% (inactive) | 105% | 5.8% (inactive) | 111% | -0.518 (inactive) | -2.4e-05 (inactive) | 0.00473 (inactive) | 8.29% (inactive) | 11.4% (inactive)
13 | C=CCSc1nnc(Cc2c(C)[nH]c3ccccc23)o1 | 800 | 3.5% (inactive) | 20.5% (inactive) | 92.7% | -15.9% (inactive) | 118% | -0.427 (inactive) | -6e-05 (inactive) | 0.00499 (inactive) | 7.53% (inactive) | 15% (inactive)
14 | COc1cccc(NC(=O)CSc2nnnn2C(C)C)c1 | 738 | 6.1% (inactive) | -20.3% (inactive) | 109% | -4.8% (inactive) | 123% | -0.538 (inactive) | -9e-05 (inactive) | 0.00723 (inactive) | 0.303% (inactive) | -4.86% (inactive)
15 | O=c1[nH]c2cc3c(cc2cc1C(c1nnnn1Cc1ccccc1)N1CCCc2ccccc21)OCO3 (stereo not drawn) | 552 | -7.7% (inactive) | 16.5% (inactive) | 100% | 20.7% (inactive) | 108% | -0.621 (inactive) | 1.7e-05 (inactive) | 0.0031 (inactive) | 10.6% (inactive) | 15.5% (inactive)
16 | CCOCC(=O)Nc1ccc(S(=O)(=O)N2CCOCC2)cc1 | 283 | -3.2% (inactive) | 16.5% (inactive) | 89.1% | -6.7% (inactive) | 73.9% | -0.418 (inactive) | 5.9e-06 (inactive) | 0.00604 (inactive) | 12% (inactive) | 19.7% (inactive)
17 | Cc1ccc(C)c(N2CCN(Cc3nnnn3C3CCCCC3)CC2)c1 | 458 | -4.4% (inactive) | -7.6% (inactive) | 123% | -49.3% (inactive) | 112% | -0.626 (inactive) | -2.5e-05 (inactive) | 0.00597 (inactive) | 11.6% (inactive) | 34.8% (inactive)
18 | CC(=O)c1c(C)[nH]c(C(=O)OCc2nnc(-c3ccccc3)o2)c1C | 757 | -7.8% (inactive) | -14.5% (inactive) | 122% | -43.7% (inactive) | 110% | -0.639 (inactive) | 4.8e-05 (inactive) | 0.00623 (inactive) | 14.6% (inactive) | 12.4% (inactive)
19 | Cc1ccc2nc(NC(=O)Cn3cc4c(n3)CCCCC4)sc2c1 | 899 | 0.5% (inactive) | 4% (inactive) | 100% | -44.1% (inactive) | 123% | -0.581 (inactive) | -1.2e-05 (inactive) | 0.00613 (inactive) | -7.98% (inactive) | -11.8% (inactive)
20 | O=C(Cn1nnc(-c2ccc(S(=O)(=O)N3CCCC3)cc2)n1)NCC1CCCO1 (stereo not drawn) | 374 | -6.9% (inactive) | 7.6% (inactive) | 95% | -7.7% (inactive) | 112% | -0.481 (inactive) | 3.3e-05 (inactive) | 0.00625 (inactive) | -11.8% (inactive) | 15.1% (inactive)
21 | Cc1cc(NS(=O)(=O)c2ccc(NC(=O)COc3ccc(Cl)cc3)cc2)no1 | 361 | 0.4% (inactive) | -9.7% (inactive) | 118% | -54.3% (inactive) | 122% | -0.292 (inactive) | -6.7e-05 (inactive) | 0.00576 (inactive) | 13% (inactive) | 19.8% (inactive)
22 | CC(C)N(O)C(=O)NC(C)(C)C | 496 | 9.4% (inactive) | -1.8% (inactive) | 106% | 42.3% (inactive) | 103% | -0.494 (inactive) | -2.2e-05 (inactive) | 0.00463 (inactive) | 17.4% (inactive) | 15% (inactive)
23 | Cc1ccc(C)c2[nH]c(=O)c(CCNC(=O)c3ccc(Br)o3)cc12 | 327 | -9.8% (inactive) | 14.1% (inactive) | 87% | 23.8% (inactive) | 97.7% | -0.481 (inactive) | -0.000268 (inactive) | 0.00492 (inactive) | -1.8% (inactive) | -1.41% (inactive)
24 | Cn1cc(Cl)c(C(=O)N(Cc2ccccc2)c2ccccn2)n1 | 623 | 8.3% (inactive) | -6.5% (inactive) | 102% | -5.2% (inactive) | 117% | -0.584 (inactive) | -3.1e-06 (inactive) | 0.00695 (inactive) | -18.3% (inactive) | 0.52% (inactive)
25 | O=C(Nc1ccc(F)cc1)N(Cc1ccco1)Cc1cc2cc3c(cc2[nH]c1=O)OCO3 | 473 | 4.5% (inactive) | 6.1% (inactive) | 96.6% | 15.9% (inactive) | 102% | -0.418 (inactive) | -2e-05 (inactive) | 0.0056 (inactive) | -8.59% (inactive) | -15.6% (inactive)
26 | O=C(c1cccnc1NCc1ccccc1)N1CCOCC1 | 616 | -26.5% (inactive) | 5.4% (inactive) | 114% | -53.4% (inactive) | 116% | -0.613 (inactive) | 2e-05 (inactive) | 0.00541 (inactive) | -13.7% (inactive) | -5.42% (inactive)
27 | C=CCn1c(COc2cccc(C)c2)nnc1SCC(=O)NC(=O)NCc1ccco1 | 365 | -10.6% (inactive) | 23.8% (inactive) | 86.7% | 6.1% (inactive) | 113% | -0.405 (inactive) | 3.1e-05 (inactive) | 0.00673 (inactive) | 16.1% (inactive) | 30.1% (inactive)
28 | CC(C)(C)NC(=O)Cn1nnnc1-c1nonc1N | 433 | 9.2% (inactive) | -5.9% (inactive) | 120% | -94.7% (inactive) | 120% | -0.618 (inactive) | -4.6e-05 (inactive) | 0.00302 (inactive) | -5.7% (inactive) | -10.1% (inactive)
